According to PubChem BioAssay (NCATS):

Assay: qHTS profiling of the MIPE4 collection as inhibitors of Plasmodium falciparum (HB3) proliferation (AID 743347);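 further: plate controls were DMSO vehicle wells for no effect and artemisinin wells for full effect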
Settings: P. falciparum HB3 in erythrocytes, SYBR Green DNA, 72 h; at 28.5 µM (top of the series)
Method in brief: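 Parasite DNA was quantified by SYBR Green I fluorescence (ex 485, em 535 nm) after overnight lysis in saponin/Triton buffer at room temperature. Cultures at 0.3% parasitemia and 2.5% hematocrit were first exposed to compound for 72 h at 37 C; signals were normalised to artemisinin (0.29 uM) and vehicle wells.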

SMILES | growth, % of control [%]
Cc1c(C(=O)c2cccc3ccccc23)c2cccc3c2n1[C@H](CN1CCOCC1)CO3 | 13.4
CCCCCC[C@H]1C(=O)O[C@H](C)[C@H](NC(=O)c2cccc(NC=O)c2O)C(=O)O[C@@H](C)[C@@H]1OC(=O)CC(C)C | 26.2
CC[C@@H](C(N)=O)N1CCCC1=O | 78.5
CC[C@@]1(O)C(=O)OCc2c1cc1n(c2=O)Cc2cc3ccccc3nc2-1 | 5.89
CN(C)[C@@H]1C(=O)C(C(N)=O)=C(O)[C@@]2(O)C(=O)C3=C(O)c4c(O)cccc4[C@@](C)(O)[C@H]3[C@H](O)[C@@H]12 | 19.3
CN(C)NC(=O)CCC(=O)O | 106
COC(=O)[C@@H](N)CCCN=C(N)N[N+](=O)[O-] | 92.1
CC(C)(O)C(=O)Nc1ccc([N+](=O)[O-])c(C(F)(F)F)c1 | 79
Oc1ccc2c3c1O[C@H]1c4[nH]c5c(c4C[C@@]4(O)[C@@H](C2)N(CC2CC2)CC[C@]314)C[C@@]1(O)[C@H]2Cc3ccc(O)c4c3[C@@]1(CCN2CC1CC1)[C@H]5O4 | 4.03
NC1CC1c1ccccc1 (stereo unspecified) | 109
COc1ccc2c(c[n+](C)c3c4cc5c(cc4ccc23)OCO5)c1OC | 104
